# Data taken from PubChem BioAssay (Tox21).
# Values joined by “and” are separate entries in the source; they are usually repeats but may differ in a detail not shown here. Equal entries are not always repeated. Results filed as inconclusive are left out. Entries that show only a call come without a potency. A structure can be active in one record and inactive in another. Active and inactive are the calls of the source. Calls follow the shape of the dose curve; as a rule, active = well fitted curve in the direction sought with a large enough effect in the repeat runs; inconclusive = weak or mixed curves; inactive = no such curve, though single readings can be large; an effect the other way counts as inactive or inconclusive.
# How the values were obtained:
# [1] = Caspase-3/7 induction in HepG2 cells by small molecules, qHTS assay (AID 1346978); also: nearly all actives have a fitted effect of over 15% in size
# Outline: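 Wild-type HepG2 cells (2,000/well) were settled 5 h at 37 C, 5% CO2, then exposed to compounds in DMSO for 17 h. Caspase-3/7 activity was read by luminescence 30 min after adding Caspase-Glo 3/7 reagent at room temperature.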
# [2] = Caspase-3/7 induction in CHO-K1 cells by small molecules, qHTS cell viability counter screen (AID 1346979); also: nearly all actives have a fitted effect of over 35% in size; also: potency is read from the fitted curve at half-maximal effect
# Outline: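 CHO-K1 wt, 1,500 cells/well; 5hr pre-incubation 37C/5% CO2; compound pin transfer (DMSO); 16hr exposure; CellTiter-Fluor added, 1hr, fluorescence read.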
# [3] = Caspase-3/7 induction in CHO-K1 cells by small molecules, qHTS assay (AID 1346980); also: nearly all actives have a fitted effect of over 15% in size; also: potency is read from the fitted curve at half-maximal effect
# Outline: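 Wild-type cells were seeded at 1,500 per well and settled 5 hr at 37 C, 5% CO2, then exposed to DMSO-dissolved compounds for 17 hr. Caspase-Glo 3/7 reagent was added, and luminescence was read after 30min at room temperature.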
# [4] = Caspase-3/7 induction in HepG2 cells by small molecules, qHTS cell viability counter screen (AID 1346981); also: nearly all actives have a fitted effect of over 30% in size; also: potency is read from the fitted curve at half-maximal effect
# Outline: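 In this quantitative HTS counter screen, compounds delivered in DMSO were left on unmodified HepG2 cells for 16 hr at 37 C. Viability was then determined fluorometrically with CellTiter-Fluor, in parallel with caspase-3/7 induction in the same wells.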
# [5] = molecular target: Nuclear receptor subfamily 1 group I member 2 (Homo sapiens) (UniProt O75469); test: Human pregnane X receptor (PXR) small molecule agonists, qHTS assay (AID 1346982); also: nearly all actives have a fitted effect of over 35% in size; also: potency is read from the fitted curve at half-maximal effect
# Outline: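 Reporter HepG2 cells expressing PXR-Luc are cultured in charcoal-stripped FBS (5%), treated with compounds for 24 hr at 37 C, and assayed by ONE-Glo luminescence after 30 min at room temperature.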
# [6] = molecular target: Cytochrome P450 2D6 (Homo sapiens) (UniProt P10635); test: Cytochrome P450 Family 2 Subfamily D Member 6 (CYP2D6) small molecule antagonists: luciferase reporter qHTS assay (AID 1671196); also: nearly all actives have a fitted effect of over 50% in size; also: potency is read from the fitted curve at half-maximal effect
# Outline: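 Test chemicals meet CYP2D6 plus proluciferin substrate (10 min, RT); NADPH regenerating solution then drives turnover for 1 h. Detection reagent halts the reaction; luminescence measured after 20 min.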
# [7] = molecular target: Cytochrome P450 2C9 (Homo sapiens) (UniProt P11712); test: Cytochrome P450 Family 2 Subfamily C Member 9 (CYP2C9) small molecule antagonists: luciferase reporter qHTS assay (AID 1671198); also: nearly all actives have a fitted effect of over 50% in size; also: potency is read from the fitted curve at half-maximal effect
# Outline: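 CYP2C9 activity was measured with a P450-Glo proluciferin substrate. Enzyme–substrate mix was held with compound for 10 min at room temperature, then NADPH regeneration solution was added for 1 h at 37C. Luciferin product was read as luminescence.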
# [8] = molecular target: Cytochrome P450 1A2 (Homo sapiens) (UniProt P05177); test: Cytochrome P450 Family 1 Subfamily A Member 2 (CYP1A2) small molecule antagonists: luciferase reporter qHTS assay (AID 1671199); also: nearly all actives have a fitted effect of over 50% in size; also: potency is read from the fitted curve at half-maximal effect
# Outline: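 Steps: enzyme-substrate mix dispensed; test compounds and furafylline control pinned in; 10 min room temperature; NADPH regeneration solution added, 1 h; reaction stopped with luciferin detection reagent; luminescence read after 20 min.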
# [9] = molecular target: Voltage-gated inwardly rectifying potassium channel KCNH2 (Homo sapiens) (UniProt Q12809); test: Human Ether-a-go-go-Related Gene (hERG) channel small molecule antagonists: fluorescence cell-based qHTS assay (AID 1671200); also: nearly all actives have a fitted effect of over 50% in size; also: potency is read from the fitted curve at half-maximal effect
# Outline: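 Read-out: thallium influx as a surrogate for potassium, tracked as fluorescence (480 nm ex/540 nm em) every second for 2 min after Stimulus Buffer addition in dye-loaded hERG-U2OS cells.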
# [10] = molecular target: Cytochrome P450 3A4 (Homo sapiens) (UniProt P08684); test: Cytochrome P450 Family 3 Subfamily A Member 4 (CYP3A4) small molecule antagonists: luciferase reporter qHTS assay (AID 1671201); also: nearly all actives have a fitted effect of over 50% in size; also: potency is read from the fitted curve at half-maximal effect
# Outline: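 Luminescent readout (RLU) proportional to CYP3A4 activity, from luciferin generated off a proluciferin substrate. Enzyme–substrate mix plus compound 10 min at room temp, NADPH regeneration 1 h, detection reagent 20 min.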
# [11] = molecular target: Cytochrome P450 2C19 (Homo sapiens) (UniProt P33261); test: Cytochrome P450 Family 2 Subfamily C Member 19 (CYP2C19) small molecule antagonists: luciferase reporter qHTS assay (AID 1671197); also: nearly all actives have a fitted effect of over 65% in size; also: potency is read from the fitted curve at half-maximal effect
# Outline: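 First, compounds are pinned into enzyme-substrate mix and held 10 min at room temperature. Second, NADPH regeneration solution is added and plates incubate 1 h at 37C. Third, detection reagent is added and luminescence read after 20 min.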
# Chain of Nuclear receptor subfamily 1 group I member 2 (Homo sapiens) (O75469 whole entry, looked up): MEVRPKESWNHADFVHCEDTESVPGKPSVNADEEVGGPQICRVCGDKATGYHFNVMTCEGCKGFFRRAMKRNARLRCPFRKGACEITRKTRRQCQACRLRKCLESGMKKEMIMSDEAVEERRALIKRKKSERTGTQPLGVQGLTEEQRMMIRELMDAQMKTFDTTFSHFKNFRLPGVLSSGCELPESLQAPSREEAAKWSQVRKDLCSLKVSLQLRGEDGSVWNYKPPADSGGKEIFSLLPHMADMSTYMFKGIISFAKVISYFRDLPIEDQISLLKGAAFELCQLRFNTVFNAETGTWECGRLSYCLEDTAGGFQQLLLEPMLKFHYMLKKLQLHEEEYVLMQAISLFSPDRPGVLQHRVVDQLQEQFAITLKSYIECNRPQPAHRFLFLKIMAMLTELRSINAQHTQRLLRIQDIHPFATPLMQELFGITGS
# Chain of Cytochrome P450 1A2 (Homo sapiens) (P05177 whole entry, looked up): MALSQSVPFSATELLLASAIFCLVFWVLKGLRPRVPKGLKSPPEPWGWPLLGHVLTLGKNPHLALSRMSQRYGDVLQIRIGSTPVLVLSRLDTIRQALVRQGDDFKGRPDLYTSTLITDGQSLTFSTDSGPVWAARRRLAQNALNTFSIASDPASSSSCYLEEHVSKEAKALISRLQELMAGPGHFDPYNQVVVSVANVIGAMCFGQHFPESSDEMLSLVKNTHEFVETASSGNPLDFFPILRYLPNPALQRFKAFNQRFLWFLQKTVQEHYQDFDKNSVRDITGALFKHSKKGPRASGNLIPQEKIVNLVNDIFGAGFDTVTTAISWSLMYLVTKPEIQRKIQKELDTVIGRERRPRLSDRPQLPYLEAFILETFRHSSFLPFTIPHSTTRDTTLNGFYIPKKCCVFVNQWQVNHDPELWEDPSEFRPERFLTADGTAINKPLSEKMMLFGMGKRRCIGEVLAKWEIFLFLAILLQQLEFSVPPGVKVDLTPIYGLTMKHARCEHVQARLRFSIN
# Chain of Cytochrome P450 3A4 (Homo sapiens) (P08684 whole entry, looked up): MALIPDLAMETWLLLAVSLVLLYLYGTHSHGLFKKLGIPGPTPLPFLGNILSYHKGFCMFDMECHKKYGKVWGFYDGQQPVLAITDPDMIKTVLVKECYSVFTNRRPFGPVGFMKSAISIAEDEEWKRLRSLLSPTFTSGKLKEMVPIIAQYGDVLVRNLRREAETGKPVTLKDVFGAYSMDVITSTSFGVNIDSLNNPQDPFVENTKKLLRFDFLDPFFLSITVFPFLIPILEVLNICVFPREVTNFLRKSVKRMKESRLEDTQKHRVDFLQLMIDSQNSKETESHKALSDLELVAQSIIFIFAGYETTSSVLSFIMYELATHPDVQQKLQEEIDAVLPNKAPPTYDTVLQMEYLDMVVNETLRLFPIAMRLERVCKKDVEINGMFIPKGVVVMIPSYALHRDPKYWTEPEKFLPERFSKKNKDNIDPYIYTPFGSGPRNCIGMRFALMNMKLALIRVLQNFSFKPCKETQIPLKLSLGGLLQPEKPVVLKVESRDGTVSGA
# Chain of Cytochrome P450 2C9 (Homo sapiens) (P11712 whole entry, looked up): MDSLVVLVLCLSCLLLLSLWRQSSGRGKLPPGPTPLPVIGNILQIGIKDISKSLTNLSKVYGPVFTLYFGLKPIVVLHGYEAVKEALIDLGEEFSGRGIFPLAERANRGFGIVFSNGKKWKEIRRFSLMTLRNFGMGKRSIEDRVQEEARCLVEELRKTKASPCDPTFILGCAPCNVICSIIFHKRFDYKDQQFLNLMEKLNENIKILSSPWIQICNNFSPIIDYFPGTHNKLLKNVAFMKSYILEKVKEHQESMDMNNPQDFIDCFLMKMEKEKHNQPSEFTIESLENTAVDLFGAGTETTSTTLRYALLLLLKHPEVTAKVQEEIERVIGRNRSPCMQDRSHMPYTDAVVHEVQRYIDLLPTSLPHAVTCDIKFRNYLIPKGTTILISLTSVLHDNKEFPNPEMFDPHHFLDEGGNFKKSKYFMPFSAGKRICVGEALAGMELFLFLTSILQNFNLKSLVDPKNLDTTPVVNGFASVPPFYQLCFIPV
# Chain of Cytochrome P450 2D6 (Homo sapiens) (P10635 whole entry, looked up): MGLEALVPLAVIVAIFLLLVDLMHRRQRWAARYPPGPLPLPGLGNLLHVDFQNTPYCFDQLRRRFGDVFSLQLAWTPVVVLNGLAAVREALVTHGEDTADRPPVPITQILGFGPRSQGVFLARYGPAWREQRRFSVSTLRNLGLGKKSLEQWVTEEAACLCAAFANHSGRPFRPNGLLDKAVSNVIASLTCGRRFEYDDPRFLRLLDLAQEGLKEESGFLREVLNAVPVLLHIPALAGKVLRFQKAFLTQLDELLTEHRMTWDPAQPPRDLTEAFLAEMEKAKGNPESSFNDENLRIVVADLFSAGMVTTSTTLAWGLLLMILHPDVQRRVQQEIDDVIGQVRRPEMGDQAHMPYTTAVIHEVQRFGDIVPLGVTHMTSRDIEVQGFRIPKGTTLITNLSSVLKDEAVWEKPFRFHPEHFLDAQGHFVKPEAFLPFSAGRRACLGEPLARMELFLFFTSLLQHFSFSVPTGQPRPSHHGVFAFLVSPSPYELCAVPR
# Chain of Cytochrome P450 2C19 (Homo sapiens) (P33261 whole entry, looked up): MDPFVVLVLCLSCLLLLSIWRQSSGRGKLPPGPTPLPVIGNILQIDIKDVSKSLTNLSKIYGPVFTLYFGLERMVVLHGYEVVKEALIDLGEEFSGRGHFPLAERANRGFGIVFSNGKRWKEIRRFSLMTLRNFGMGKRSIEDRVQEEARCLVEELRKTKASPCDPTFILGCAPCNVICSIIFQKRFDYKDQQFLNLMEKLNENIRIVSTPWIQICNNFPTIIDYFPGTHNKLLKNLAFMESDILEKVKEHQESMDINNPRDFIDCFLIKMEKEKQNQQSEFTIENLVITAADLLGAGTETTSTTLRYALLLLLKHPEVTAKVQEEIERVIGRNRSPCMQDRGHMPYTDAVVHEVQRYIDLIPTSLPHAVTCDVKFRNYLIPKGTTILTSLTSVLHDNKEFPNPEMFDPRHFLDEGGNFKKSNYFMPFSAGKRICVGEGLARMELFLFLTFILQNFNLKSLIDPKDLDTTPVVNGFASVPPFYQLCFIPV
# Chain of Voltage-gated inwardly rectifying potassium channel KCNH2 (Homo sapiens) (Q12809 whole entry, looked up): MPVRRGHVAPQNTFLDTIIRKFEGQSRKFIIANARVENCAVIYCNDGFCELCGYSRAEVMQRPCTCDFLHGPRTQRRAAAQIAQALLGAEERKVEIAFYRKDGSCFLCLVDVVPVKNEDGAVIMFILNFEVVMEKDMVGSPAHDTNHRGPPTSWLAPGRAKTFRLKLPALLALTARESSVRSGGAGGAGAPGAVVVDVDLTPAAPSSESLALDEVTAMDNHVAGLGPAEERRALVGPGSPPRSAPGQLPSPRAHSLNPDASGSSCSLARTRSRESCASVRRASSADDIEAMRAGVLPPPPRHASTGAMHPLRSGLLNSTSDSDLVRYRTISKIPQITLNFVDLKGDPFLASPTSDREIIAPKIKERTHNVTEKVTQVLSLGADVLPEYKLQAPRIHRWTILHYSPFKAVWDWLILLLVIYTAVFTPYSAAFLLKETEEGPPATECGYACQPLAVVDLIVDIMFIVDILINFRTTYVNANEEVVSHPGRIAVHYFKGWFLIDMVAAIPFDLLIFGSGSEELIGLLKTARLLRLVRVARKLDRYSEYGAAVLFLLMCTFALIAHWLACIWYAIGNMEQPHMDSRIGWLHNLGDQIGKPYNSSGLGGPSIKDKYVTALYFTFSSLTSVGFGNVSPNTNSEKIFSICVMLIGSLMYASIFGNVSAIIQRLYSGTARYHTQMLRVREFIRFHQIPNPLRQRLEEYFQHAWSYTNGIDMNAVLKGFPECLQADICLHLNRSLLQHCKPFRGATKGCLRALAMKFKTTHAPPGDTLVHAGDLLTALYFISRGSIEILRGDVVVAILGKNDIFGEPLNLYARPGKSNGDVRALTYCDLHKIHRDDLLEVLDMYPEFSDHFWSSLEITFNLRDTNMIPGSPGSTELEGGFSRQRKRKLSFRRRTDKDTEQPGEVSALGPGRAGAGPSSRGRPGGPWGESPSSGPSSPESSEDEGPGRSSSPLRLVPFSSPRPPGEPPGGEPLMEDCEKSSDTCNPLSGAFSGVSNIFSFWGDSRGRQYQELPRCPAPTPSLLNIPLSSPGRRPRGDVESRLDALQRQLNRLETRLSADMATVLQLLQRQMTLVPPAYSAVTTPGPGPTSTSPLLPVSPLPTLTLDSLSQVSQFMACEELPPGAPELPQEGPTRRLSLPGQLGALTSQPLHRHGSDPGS
Structure (SMILES),Potency [1],Potency [2],Potency [3],Potency [4],Potency [5],Potency [6],Potency [7],Potency [8],Potency [9],Potency [10],Potency [11]
CNC1(C)C2CCC(C2)C1(C)C (stereo unspecified),inactive,inactive,inactive,inactive,inactive,inactive,inactive,inactive,inactive,inactive,–
O=C(O)CCc1ccccc1,inactive,inactive,inactive,–,inactive,inactive,inactive,inactive,inactive,inactive,inactive
CC[C@]1(O)C[C@@H]2CN(CCc3c([nH]c4ccccc34)[C@@](C(=O)OC)(c3cc4c(cc3OC)N(C)[C@H]3[C@@](O)(C(=O)OC)[C@H](OC(C)=O)[C@]5(CC)C=CCN6CC[C@]43[C@@H]65)C2)C1,inactive,1.33 µM (active) and 119 nM (active),inactive,29.8 µM (active),–,–,–,–,inactive,–,–
COC(=O)[C@H]1[C@H]2C[C@@H]3c4[nH]c5cc(OC)ccc5c4CCN3C[C@H]2C[C@@H](OC(=O)c2cc(OC)c(OC)c(OC)c2)[C@@H]1OC,–,30.6 µM (active) and 39.7 µM (active) and inactive,inactive,44.5 µM (active) and inactive,–,28.2 µM (active) and 9.19 µM (active),–,32.6 µM (active) and inactive,3.46 µM (active) and 6.34 µM (active) and 10.7 µM (active),–,41.1 µM (active) and inactive
BrC1CCC(Br)C(Br)CCC(Br)C(Br)CCC1Br (stereo unspecified),–,48.4 µM (active),60.9 µM (active),inactive,54.3 µM (active) and 46.1 µM (active),inactive,10.7 µM (active),inactive,15.4 µM (active),1.41 µM (active) and 1.51 µM (active),1.26 µM (active) and 1.34 µM (active)
CCc1cc(C(C)(C)C)c(O)c(C(C)(C)C)c1,inactive,inactive,inactive,inactive,inactive and 34.4 µM (active),inactive,–,inactive,inactive,inactive,71.7 µM (active) and inactive
Oc1c(Cl)cc(Cl)cc1Sc1cc(Cl)cc(Cl)c1O,inactive,15.4 µM (active) and 62.1 µM (active) and 17.2 µM (active),inactive,15.4 µM (active),–,inactive,–,72.2 µM (active) and inactive,inactive,inactive,71.2 µM (active) and 79.6 µM (active) and inactive
CC(C)(O)CCC(C)(C)O,–,inactive,inactive,inactive,inactive,inactive,inactive,inactive,inactive,inactive,inactive
